Test results as given in PubChem BioAssay (NCI).
This is part of a sample that, as a whole, favours compounds with a hit. Of some 83,000 tested, about 20% had one in any assay.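 48-hour exposure, single concentration, 96-well plates; percent growth endpoint where 0 means no net growth. Active: below 10.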 A number with no mark means an inactive call. Activity calls are given as the source filed them.

What was measured:
Experiment in all cases: NCI-60 one-dose screen, 48 h (100 = growth as untreated, 0 = no growth, -100 = all killed)
Conditions in all cases: 10 µM
NCI-H226 lung = system: NCI-H226 lung
NCI-H322M lung = system: NCI-H322M lung
HOP-62 NSCLC = system: HOP-62 NSCLC
NCI-H460 lung = system: NCI-H460 lung
HOP-92 NSCLC = system: HOP-92 NSCLC
NCI-H522 lung = system: NCI-H522 lung
A549/ATCC NSCLC = system: A549/ATCC NSCLC
786-0 renal = system: 786-0 renal
COLO 205 colon = system: COLO 205 colon

O=C(CNc1nc(-c2ccccc2)cs1)Nc1ccc(Cl)cc1[N+](=O)[O-]
growth (NCI-H226 lung): -54.2% (active) | growth (NCI-H322M lung): 35.7% | growth (HOP-62 NSCLC): -27.7% (active) | growth (NCI-H460 lung): 5.09% (active) | growth (HOP-92 NSCLC): -14.2% (active) | growth (NCI-H522 lung): -82.8% (active) | growth (A549/ATCC NSCLC): 12.6% | growth (786-0 renal): 4.95% (active) | growth (COLO 205 colon): -64.7% (active)

COc1ccc(C(C)=C(c2ccc(OCCCN(C)C)cc2)c2ccc(OCCCN(C)C)cc2)cc1
growth (NCI-H226 lung): -82.2% (active) | growth (NCI-H322M lung): -97.1% (active) | growth (HOP-62 NSCLC): -92.2% (active) | growth (NCI-H460 lung): -44.2% (active) | growth (HOP-92 NSCLC): -74.5% (active) | growth (A549/ATCC NSCLC): -92.5% (active) | growth (786-0 renal): -82.6% (active) | growth (COLO 205 colon): -90.2% (active)

Cc1ccn2c(C(=O)c3ccccc3)cc(-c3cc(-c4ccc(N(C)C)cc4)c(C#N)c(N)n3)c2c1
growth (NCI-H226 lung): 16.7% | growth (NCI-H322M lung): 75.1% | growth (HOP-62 NSCLC): 53.1% | growth (NCI-H460 lung): 56% | growth (HOP-92 NSCLC): 23.6% | growth (NCI-H522 lung): 79.4% | growth (A549/ATCC NSCLC): 45.9% | growth (786-0 renal): 21% | growth (COLO 205 colon): 66.2%
